From PubChem BioAssay
Activity calls are given as the source filed them.

How the values were obtained:
[1] = test system: Plasmodium falciparum Sir2 (PF13_0152, Sir2A); assay: Plasmodium falciparum Sir2A binding compounds – biochemical, small-molecule microarray, 635 nm fluorescence, primary screen (AID 1098); conditions: fluorescence 635 nm, higher = more signal;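 note: score merges spot fluorescence intensity with its signal-to-noise ratio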
[2] = probe aDKK1 binding to arrayed compounds – biochemical, biotinylated probe, 635/667 nm fluorescence, primary screen (AID 1099); conditions: small-molecule microarray, higher = more signal;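 note: score merges 667nm spot fluorescence with signal to noise across triplicate slides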
[3] = probe aCHRDL2 binding to arrayed compounds – biochemical, biotinylated probe, 635/667 nm fluorescence, primary screen (AID 1100); conditions: small-molecule microarray, higher = more signal
[4] = change in splice reporter luminescence, either direction, cell-based, HEK293, spliceosome inhibition project, primary screen (AID 1101); conditions: HEK293 splicing luciferase reporter, 24 h, higher = more signal, called active from +8 up or from −8 down;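 note: HEK293 cells carrying a splicing-competent luciferase reporter gene; test concentration not given here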
[5] = molecular target: Fibroblast growth factor 10 (Homo sapiens) (UniProt O15520); assay: compounds binding fibroblast growth factor 10 – biochemical, small-molecule microarray, 635 nm fluorescence, primary screen (AID 1102); conditions: FGF10 binding, fluorescence 635 nm, higher = more signal
Fibroblast growth factor 10 (Homo sapiens), sequence (O15520 whole entry, looked up): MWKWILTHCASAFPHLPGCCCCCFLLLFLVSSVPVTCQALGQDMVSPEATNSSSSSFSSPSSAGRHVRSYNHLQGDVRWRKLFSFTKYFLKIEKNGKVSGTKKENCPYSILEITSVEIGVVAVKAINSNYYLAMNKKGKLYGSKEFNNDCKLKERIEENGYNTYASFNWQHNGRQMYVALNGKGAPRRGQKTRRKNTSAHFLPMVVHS

[6] = test system: glycogen synthase kinase-3 (GSK3A per assay name; protocol says GSK3B); assay: compounds binding glycogen synthase kinase-3 – biochemical, small-molecule microarray, 635 nm fluorescence, GSK3A, primary screen (AID 1103); conditions: fluorescence 635 nm, higher = more signal; note: the record names both GSK3A and GSK3B
[7] = molecular target: Epidermal growth factor receptor (Homo sapiens) (UniProt P00533); assay: compounds binding epidermal growth factor receptor – biochemical, small-molecule microarray, 635 nm fluorescence, primary screen (AID 1104); conditions: EGFR binding, higher = more signal;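 note: score merges 667 nm emission intensity with spot signal to noise over triplicate slides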
Epidermal growth factor receptor (Homo sapiens), sequence (P00533 whole entry, looked up): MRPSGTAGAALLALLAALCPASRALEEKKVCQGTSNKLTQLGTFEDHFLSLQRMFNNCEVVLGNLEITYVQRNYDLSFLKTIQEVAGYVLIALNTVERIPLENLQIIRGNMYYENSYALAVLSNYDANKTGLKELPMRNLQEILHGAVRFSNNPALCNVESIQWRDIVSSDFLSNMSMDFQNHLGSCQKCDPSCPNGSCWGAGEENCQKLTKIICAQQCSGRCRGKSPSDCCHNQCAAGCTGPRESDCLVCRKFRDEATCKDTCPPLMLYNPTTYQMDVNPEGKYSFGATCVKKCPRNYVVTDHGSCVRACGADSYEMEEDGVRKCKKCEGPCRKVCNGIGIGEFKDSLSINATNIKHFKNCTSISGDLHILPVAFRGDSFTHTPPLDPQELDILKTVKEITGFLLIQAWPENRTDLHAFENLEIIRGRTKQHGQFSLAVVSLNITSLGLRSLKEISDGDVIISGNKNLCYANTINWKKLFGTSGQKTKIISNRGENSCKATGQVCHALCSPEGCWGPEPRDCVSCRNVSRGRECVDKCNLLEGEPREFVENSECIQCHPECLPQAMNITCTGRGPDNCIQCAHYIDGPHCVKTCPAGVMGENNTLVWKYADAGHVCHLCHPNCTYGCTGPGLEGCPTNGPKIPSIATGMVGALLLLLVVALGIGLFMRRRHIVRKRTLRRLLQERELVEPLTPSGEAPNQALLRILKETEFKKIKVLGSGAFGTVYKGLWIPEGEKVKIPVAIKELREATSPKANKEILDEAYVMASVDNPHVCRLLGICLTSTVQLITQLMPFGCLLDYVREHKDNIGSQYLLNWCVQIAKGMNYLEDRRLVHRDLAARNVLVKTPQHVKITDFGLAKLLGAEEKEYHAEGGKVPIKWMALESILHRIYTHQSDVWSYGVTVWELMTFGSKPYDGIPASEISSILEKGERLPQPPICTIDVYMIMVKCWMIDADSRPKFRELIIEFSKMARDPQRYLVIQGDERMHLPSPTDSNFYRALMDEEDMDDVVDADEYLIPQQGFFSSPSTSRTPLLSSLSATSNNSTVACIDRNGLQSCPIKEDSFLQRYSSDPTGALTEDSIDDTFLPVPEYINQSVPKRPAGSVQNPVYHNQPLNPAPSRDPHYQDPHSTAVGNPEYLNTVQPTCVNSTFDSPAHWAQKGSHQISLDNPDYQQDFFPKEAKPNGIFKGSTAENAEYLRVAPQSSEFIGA

[8] = molecular target: Follistatin-related protein 3 (Homo sapiens) (UniProt O95633); assay: compounds binding follistatin-related protein 3 – biochemical, small-molecule microarray, 635 nm fluorescence, primary screen (AID 1105); conditions: FSTL3 binding, higher = more signal;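 note: score merges emission near 667 nm and signal to noise per printed spot across three slides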
Follistatin-related protein 3 (Homo sapiens), sequence (O95633 whole entry, looked up): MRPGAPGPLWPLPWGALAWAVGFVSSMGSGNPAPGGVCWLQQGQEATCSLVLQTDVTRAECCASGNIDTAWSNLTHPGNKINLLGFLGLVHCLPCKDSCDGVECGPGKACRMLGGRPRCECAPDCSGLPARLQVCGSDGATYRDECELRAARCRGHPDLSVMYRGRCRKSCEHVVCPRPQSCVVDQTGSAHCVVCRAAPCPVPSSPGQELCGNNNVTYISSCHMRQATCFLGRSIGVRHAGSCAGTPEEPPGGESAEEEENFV

[9] = molecular target: Dickkopf-related protein 1 (Homo sapiens) (UniProt O94907); assay: small molecules binding DKK1 protein – biochemical, small-molecule microarray, 635 nm fluorescence scan, primary screen (AID 1106); conditions: higher = more signal;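 note: score merges emission near 667 nm with signal to noise over three replicate slides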
Dickkopf-related protein 1 (Homo sapiens), sequence (O94907 whole entry, looked up): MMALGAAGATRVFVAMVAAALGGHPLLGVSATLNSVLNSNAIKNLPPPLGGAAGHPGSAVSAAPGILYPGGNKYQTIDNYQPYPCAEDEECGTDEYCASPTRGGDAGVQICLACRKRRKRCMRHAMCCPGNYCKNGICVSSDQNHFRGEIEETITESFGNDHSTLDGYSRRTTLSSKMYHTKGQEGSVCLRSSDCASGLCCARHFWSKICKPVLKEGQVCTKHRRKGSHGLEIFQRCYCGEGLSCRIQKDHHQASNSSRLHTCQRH

[10] = test system: Inhibin beta A chain (activin A); assay: small molecules binding activin A – biochemical, small-molecule microarray, 635 nm fluorescence scan, primary screen (AID 1107); conditions: INHBA, higher = more signal;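 note: mouse activin A protein probed at 4.33 µg/mL on printed slides; score merges bound-protein fluorescence near 667 nm with spot signal-to-noise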
[11] = test system: Human papillomavirus type 1a protein E7 (residues 44-93); assay: small molecules binding HPV E7 44-93 – biochemical, small-molecule microarray, residues 44-93, 635 nm fluorescence, primary screen (AID 1108); conditions: fluorescence 635 nm, higher = more signal;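 note: E7 fragment applied at 1 µg/mL in TBST for 1 h at 4 C; score combines spot fluorescence with its signal to noise ratio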
[12] = hepatitis C replication reporter changes, two-sided – Huh7 cells, luciferase reporter, HCV replication inhibitor project, primary screen (AID 1109); conditions: Huh7 HCV replicon luciferase reporter, 48 h; higher = more signal;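 note: huh7 hepatoma cells harbouring a luciferase neomycin HCV replicon reporter; luciferase luminescence as measure of HCV replicon replication; test concentration not given here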
[13] = molecular target: Left-right determination factor 2 (Homo sapiens) (UniProt O00292); assay: small molecules binding LEFTY2 protein – biochemical, small-molecule microarray, 635 nm fluorescence scan, primary screen (AID 1110); conditions: higher = more signal
Left-right determination factor 2 (Homo sapiens), sequence (O00292 whole entry, looked up): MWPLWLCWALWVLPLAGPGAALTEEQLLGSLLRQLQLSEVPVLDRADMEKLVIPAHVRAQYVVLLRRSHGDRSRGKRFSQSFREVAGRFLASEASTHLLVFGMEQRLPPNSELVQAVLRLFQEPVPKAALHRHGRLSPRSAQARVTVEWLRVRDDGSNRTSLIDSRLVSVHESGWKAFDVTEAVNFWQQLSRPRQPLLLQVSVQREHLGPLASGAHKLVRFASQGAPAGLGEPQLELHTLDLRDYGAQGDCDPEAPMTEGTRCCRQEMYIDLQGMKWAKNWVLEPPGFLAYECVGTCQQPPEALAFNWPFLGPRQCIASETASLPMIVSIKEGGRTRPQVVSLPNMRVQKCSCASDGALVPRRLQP

[14] = molecular target: Calmodulin-1 (Homo sapiens) (UniProt P0DP23); assay: small molecules binding calmodulin-1 with EGTA – biochemical, small-molecule microarray, Cy5-labelled CALM1, profiling panel (AID 1111); conditions: Cy5-CALM1 binding fluorescence, higher = more signal;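 note: labelled calmodulin applied in Tris saline Tween buffer holding calcium plus EGTA and DTT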
[15] = molecular target: Calmodulin-1 (Homo sapiens) (UniProt P0DP23); assay: small molecules binding Ca-loaded calmodulin-1 – biochemical, small-molecule microarray, Cy5-labelled CALM1, plus calcium, artefact control for SMM control-protein annotation, profiling panel (AID 1112); conditions: Cy5-CALM1 binding fluorescence, higher = more signal;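 note: score merges spot fluorescence with signal to noise from triplicate slides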
[16] = probe aWnt5a binding to arrayed compounds – biochemical, biotinylated probe, 635/667 nm fluorescence, primary screen (AID 1113); conditions: small-molecule microarray, higher = more signal;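 note: score merges 667 nm fluorescence intensity with signal-to-noise per printed feature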
[17] = probe aShh binding to arrayed compounds – biochemical, biotinylated probe, 635/667 nm fluorescence, primary screen (AID 1114); conditions: small-molecule microarray, higher = more signal;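 note: probe is biotin-labelled aShh protein from a stem cell growth factor screen; measures binding of labelled protein to compounds printed on the slide; score merges feature fluorescence at 667 nm with signal-to-noise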
[18] = probe aNog binding to arrayed compounds – biochemical, biotinylated probe, 635/667 nm fluorescence, primary screen (AID 1115); conditions: small-molecule microarray, higher = more signal;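 note: probe is biotinylated aNog protein used at 0.15 µg/mL for 1 h at 4 C; z-score combines 667 nm fluorescence of each spot with its signal to noise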
[19] = molecular target: Torsin-1A-interacting protein 1 (Homo sapiens) (UniProt Q5JTV8); assay: compound microarray binding of lysate hLAP1 – cell lysate, small-molecule microarray, COS7 lysate, 635/667 nm fluorescence, primary screen (AID 1116); conditions: 635 nm fluorescence, higher = more signal
Torsin-1A-interacting protein 1 (Homo sapiens), sequence (Q5JTV8 whole entry, looked up): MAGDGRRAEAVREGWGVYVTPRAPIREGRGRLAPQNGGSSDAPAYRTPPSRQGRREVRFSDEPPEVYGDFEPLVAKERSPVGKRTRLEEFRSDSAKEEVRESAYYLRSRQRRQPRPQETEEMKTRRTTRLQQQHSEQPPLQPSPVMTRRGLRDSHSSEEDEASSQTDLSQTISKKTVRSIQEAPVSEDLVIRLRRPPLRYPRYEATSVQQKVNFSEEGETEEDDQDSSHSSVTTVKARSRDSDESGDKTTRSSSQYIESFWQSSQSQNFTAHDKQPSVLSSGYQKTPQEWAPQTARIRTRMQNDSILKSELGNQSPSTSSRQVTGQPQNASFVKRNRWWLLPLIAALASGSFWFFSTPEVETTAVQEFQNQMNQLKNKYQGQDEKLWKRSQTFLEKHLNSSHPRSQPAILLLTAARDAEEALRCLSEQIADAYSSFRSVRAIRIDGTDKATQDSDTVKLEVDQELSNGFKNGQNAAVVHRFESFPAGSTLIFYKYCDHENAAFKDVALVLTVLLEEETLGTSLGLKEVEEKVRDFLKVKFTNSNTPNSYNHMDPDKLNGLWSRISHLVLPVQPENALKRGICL

[20] = molecular target: Alpha-bungarotoxin (Bungarus multicinctus) (UniProt P60615); assay: compounds binding labelled alpha-BTX control protein – biochemical, small-molecule microarray, Alexa647 label, 635/667 nm fluorescence, artefact control for SMM control protein annotation, profiling panel (AID 1117); conditions: alpha-BTX-A647 binding fluorescence, higher = more signal
Alpha-bungarotoxin (Bungarus multicinctus), sequence (P60615 whole entry, looked up): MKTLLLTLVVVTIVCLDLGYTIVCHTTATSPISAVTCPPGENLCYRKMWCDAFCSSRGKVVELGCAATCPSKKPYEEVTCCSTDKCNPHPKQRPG

Row | Compound | composite z-score [1] | composite z-score [2] | composite z-score [3] | z-score [4] | composite z-score [5] | composite z-score [6] | composite z-score [7] | composite z-score [8] | composite z-score [9] | composite z-score [10] | composite z-score [11] | z-score [12] | composite z-score [13] | composite z-score [14] | composite z-score [15] | composite z-score [16] | composite z-score [17] | composite z-score [18] | composite z-score [19] | composite z-score [20]
1 | COC(=O)[C@@]1(Cc2ccc(OC)cc2)[C@H]2c3cc(C(=O)N4CCCC4)n(Cc4ccc(O)c(OC)c4)c3C[C@H]2CN1C(=O)c1ccccc1 | 1.18 | 1.92 | 1.39 | -1.15 (inactive) | 0.511 | 0.164 | 0.207 | 0.282 | 0.0115 | -0.0478 | 0.425 | -1.78 | -0.114 | 2.7 | 0.957 | 0.755 | 1.04 | 2.35 | 3.25 | 1.25
2 | CC1(C)C2C=C(C(O)C3C=CC4C(=O)NC(=O)C4N3Nc3ccc(Cl)cc3Cl)C[C@@H]1C2 (stereo not given in full) | 0.213 | 1.05 | 1.16 | 2.5 (inactive) | 0.808 | 0.0644 | 0.27 | 0.745 | -0.214 | 1.08 | 0.772 | -1.45 | -0.0061 | 2.35 | 1.01 | -0.006 | 0.275 | 0.503 | 1.27 | 1.31
3 | O=C(N1CCCCC1)[C@]1(Cc2ccccc2)N=C(c2ccc(OCCCO)cc2)O[C@@H]1c1ccccc1 | 1.05 | 0.887 | 1.08 | -0.555 (inactive) | 0.956 | 0.669 | -0.394 | 0.512 | -0.474 | 0.99 | 1.42 | -3.4 | 0.0931 | 1.48 | 0.516 | 0.0744 | 0.446 | 0.85 | 0.252 | 0.977
4 | NC(=O)N1C(=O)C2C(C1=O)C1C=C(c3ccc(CO)cc3)C2C(c2cccs2)N1Cc1cccc(OC(F)(F)F)c1 (stereo not given) | -0.148 | 0.799 | 1.02 | -1.99 (inactive) | 0.302 | -0.343 | -0.813 | 0.122 | 0.245 | 1.49 | 0.142 | -0.657 | -0.647 | 1.51 | 1.16 | 0.0573 | 0.275 | 0.596 | 1.13 | 0.611
5 | CC(C)C[C@@H]1NC(=O)[C@@H]2C[C@H](C(=O)O)[C@H](c3cccc(OCCO)c3)N2C1=O | 0.881 | -0.212 | 0.598 | -0.358 (inactive) | -0.246 | 0.12 | -0.242 | 0.152 | -0.176 | -0.513 | -0.366 | 0.148 | -0.312 | 0.26 | 0.758 | -0.147 | -0.199 | -0.066 | 0.517 | -0.937
6 | C=C[C@H](CO)NS(=O)(=O)c1ccc(Br)cc1 | 0.54 | 0.867 | -0.54 | -0.0902 (inactive) | 0.335 | 0.526 | 0.393 | 0.695 | 0.751 | 0.84 | 1.05 | 0.109 | 0.375 | 0.158 | -0.268 | -0.096 | -0.2 | -0.266 | 0.306 | 0.275
7 | CCC(CC)C(O)C1C=CC2C(=O)NC(=O)C2N1Nc1ccc(Cl)cc1Cl (stereo not given) | 1.28 | 0.921 | 1 | 1.6 (inactive) | 0.626 | 0.451 | -0.304 | 0.934 | -0.267 | 0.764 | 0.672 | -0.759 | -0.46 | 1.93 | 1.15 | -0.12 | 0.234 | -0.452 | 0.247 | 1.05
8 | CCOC(=O)C1=C[C@@H](C(C)(C)C)N(S(=O)(=O)c2ccc(C)cc2)[C@H]1c1ccc(F)cc1 | 0.592 | 0.75 | 0.4 | -0.711 (inactive) | 0.81 | 1.29 | 0.395 | 1.23 | 0.402 | 0.556 | 1.41 | -1.59 | 0.653 | 1.49 | 0.083 | 0.0668 | -0.1 | 0.509 | 0.992 | 1.15
9 | COCCOC(=O)N1C(=O)[C@@]2(c3cc(C#CCC(C(=O)OC)C(=O)OC)ccc31)[C@H](c1ccccc1OCCO)N1[C@H](c3ccccc3)[C@H](c3ccccc3)OC(=O)[C@H]1[C@@H]2C(=O)NC[C@H](O)c1ccccc1 | 1.36 | 0.877 | 0.326 | 3.84 (inactive) | 1.05 | 1.29 | 1.17 | 1.23 | 0.66 | 0.619 | 0.948 | -2.28 | 1.44 | 0.832 | 0.277 | 0.0718 | 0.275 | 0.237 | 0.876 | 0.926
10 | CC(C)C(O)C1C=CC2C(=O)NC(=O)C2N1Nc1ccc(Cl)cc1Cl (stereo not given) | 0.686 | 1.2 | 1.37 | 1.54 (inactive) | -0.0826 | -0.234 | -0.0718 | -0.265 | -0.939 | 1.47 | -0.898 | -0.88 | -0.226 | 1.5 | 1.23 | -0.0944 | -0.296 | 0.0266 | 1.91 | 0.712
11 | COc1ccc([C@H]2OC[C@@H]3C[C@@H](Cc4ccccc4)C(=O)N32)cc1 | 0.143 | -0.191 | -0.435 | 0.247 (inactive) | 1.3 | 0.228 | 0.424 | 0.821 | 0.326 | -0.0187 | -0.235 | -0.859 | 0.311 | -0.05 | -0.317 | -0.0203 | -0.0146 | -0.0273 | 0.53 | -0.429
